Experiment [1] has as its target T1, Ephrin type-B receptor 2 (Homo sapiens) (UniProt P29323).
T1 sequence (whole entry): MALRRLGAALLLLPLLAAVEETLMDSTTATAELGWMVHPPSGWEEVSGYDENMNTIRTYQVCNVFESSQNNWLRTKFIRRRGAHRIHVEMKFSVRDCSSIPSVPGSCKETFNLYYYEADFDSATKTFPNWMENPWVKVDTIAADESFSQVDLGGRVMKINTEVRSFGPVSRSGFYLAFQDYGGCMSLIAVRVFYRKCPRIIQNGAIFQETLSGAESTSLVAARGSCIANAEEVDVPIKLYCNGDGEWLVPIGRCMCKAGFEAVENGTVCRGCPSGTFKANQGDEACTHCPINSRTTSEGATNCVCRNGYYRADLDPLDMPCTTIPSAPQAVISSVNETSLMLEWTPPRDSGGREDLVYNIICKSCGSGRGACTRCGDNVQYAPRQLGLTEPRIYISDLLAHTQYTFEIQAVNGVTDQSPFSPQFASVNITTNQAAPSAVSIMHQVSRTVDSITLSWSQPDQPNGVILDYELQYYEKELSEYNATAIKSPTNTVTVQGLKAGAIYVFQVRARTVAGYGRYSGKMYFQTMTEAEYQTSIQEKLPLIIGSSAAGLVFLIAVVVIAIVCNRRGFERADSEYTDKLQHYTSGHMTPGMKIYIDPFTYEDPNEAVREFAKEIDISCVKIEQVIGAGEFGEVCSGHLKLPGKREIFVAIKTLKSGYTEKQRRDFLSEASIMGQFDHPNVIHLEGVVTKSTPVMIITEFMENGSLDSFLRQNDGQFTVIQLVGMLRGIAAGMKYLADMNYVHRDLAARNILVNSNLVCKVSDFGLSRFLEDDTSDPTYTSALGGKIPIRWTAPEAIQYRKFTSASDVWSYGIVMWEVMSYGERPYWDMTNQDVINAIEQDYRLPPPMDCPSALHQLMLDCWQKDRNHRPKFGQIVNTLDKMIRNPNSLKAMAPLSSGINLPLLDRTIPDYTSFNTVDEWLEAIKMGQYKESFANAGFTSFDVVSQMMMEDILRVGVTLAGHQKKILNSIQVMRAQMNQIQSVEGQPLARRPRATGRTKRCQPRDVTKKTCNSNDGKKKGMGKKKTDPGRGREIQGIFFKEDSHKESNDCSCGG
The note with it: at 1 µM.

Experiment [2] concerns the target T2, Ephrin type-B receptor 3 (Homo sapiens) (UniProt P54753).
T2 sequence (whole entry): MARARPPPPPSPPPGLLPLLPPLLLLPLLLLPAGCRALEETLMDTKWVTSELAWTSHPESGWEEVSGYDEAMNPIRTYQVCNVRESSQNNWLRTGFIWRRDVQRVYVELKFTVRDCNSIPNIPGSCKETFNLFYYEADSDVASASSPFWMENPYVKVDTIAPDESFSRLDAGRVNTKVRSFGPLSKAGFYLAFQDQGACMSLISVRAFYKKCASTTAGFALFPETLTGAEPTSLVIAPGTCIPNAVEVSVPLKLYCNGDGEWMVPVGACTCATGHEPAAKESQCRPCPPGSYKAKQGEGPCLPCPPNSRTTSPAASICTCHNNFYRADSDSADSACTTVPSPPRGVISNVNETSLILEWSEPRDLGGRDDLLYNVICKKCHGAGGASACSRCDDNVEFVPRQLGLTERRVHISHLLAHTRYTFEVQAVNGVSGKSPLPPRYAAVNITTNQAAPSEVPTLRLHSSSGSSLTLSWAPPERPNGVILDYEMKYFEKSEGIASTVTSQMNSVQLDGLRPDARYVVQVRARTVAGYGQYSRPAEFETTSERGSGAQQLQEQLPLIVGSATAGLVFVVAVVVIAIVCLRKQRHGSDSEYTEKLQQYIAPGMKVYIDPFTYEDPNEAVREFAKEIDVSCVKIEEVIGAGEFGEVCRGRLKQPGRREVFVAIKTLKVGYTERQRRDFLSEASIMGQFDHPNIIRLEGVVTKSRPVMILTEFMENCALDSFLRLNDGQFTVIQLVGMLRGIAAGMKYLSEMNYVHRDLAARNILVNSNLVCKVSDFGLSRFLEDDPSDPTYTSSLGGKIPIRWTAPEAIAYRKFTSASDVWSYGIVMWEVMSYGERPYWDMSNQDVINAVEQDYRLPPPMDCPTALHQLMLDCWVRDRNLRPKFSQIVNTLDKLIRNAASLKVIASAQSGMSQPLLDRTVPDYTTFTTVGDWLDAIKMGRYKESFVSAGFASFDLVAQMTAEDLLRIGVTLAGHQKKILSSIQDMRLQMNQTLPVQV
Particulars: at 0.1 µM.

Experiment [3] has as its target T2, Ephrin type-B receptor 3 (Homo sapiens). The note with it: at 1 µM.
The target of experiment [4] is T3, Ephrin type-B receptor 4 (Homo sapiens) (UniProt P54760).
T3 sequence (whole entry): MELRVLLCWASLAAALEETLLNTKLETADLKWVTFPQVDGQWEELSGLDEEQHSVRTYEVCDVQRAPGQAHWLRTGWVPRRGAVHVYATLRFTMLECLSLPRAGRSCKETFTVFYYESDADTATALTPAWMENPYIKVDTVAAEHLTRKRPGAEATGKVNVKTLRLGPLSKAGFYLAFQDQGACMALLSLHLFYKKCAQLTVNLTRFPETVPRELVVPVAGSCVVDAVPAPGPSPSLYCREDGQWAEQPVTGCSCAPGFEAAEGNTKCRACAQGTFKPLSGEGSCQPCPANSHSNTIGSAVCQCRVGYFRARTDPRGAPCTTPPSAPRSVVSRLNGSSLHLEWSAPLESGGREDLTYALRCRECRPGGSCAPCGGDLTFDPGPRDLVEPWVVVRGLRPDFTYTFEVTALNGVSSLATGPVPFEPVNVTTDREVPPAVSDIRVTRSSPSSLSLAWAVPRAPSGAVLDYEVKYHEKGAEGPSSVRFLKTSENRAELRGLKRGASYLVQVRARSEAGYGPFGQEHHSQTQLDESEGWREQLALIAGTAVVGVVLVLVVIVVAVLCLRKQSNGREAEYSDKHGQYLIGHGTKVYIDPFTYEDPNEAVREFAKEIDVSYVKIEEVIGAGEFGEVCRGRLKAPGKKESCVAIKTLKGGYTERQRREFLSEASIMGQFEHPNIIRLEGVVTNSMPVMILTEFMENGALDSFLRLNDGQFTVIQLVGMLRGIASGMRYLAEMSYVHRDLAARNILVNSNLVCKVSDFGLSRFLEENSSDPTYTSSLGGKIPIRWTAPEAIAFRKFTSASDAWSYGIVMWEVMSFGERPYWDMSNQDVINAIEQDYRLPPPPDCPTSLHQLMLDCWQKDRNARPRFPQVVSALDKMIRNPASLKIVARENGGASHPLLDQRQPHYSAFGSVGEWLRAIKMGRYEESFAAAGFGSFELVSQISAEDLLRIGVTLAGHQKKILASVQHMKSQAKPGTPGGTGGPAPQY
The note with it: at 0.1 µM.

For experiment [5], the target named is T3, Ephrin type-B receptor 4 (Homo sapiens). Particulars: at 1 µM.
The target in experiment [6] is Receptor tyrosine-protein kinase erbB-2 (Homo sapiens) (UniProt P04626). The note with it: at 0.1 µM.
Receptor tyrosine-protein kinase erbB-2 (Homo sapiens), sequence (P04626 whole entry): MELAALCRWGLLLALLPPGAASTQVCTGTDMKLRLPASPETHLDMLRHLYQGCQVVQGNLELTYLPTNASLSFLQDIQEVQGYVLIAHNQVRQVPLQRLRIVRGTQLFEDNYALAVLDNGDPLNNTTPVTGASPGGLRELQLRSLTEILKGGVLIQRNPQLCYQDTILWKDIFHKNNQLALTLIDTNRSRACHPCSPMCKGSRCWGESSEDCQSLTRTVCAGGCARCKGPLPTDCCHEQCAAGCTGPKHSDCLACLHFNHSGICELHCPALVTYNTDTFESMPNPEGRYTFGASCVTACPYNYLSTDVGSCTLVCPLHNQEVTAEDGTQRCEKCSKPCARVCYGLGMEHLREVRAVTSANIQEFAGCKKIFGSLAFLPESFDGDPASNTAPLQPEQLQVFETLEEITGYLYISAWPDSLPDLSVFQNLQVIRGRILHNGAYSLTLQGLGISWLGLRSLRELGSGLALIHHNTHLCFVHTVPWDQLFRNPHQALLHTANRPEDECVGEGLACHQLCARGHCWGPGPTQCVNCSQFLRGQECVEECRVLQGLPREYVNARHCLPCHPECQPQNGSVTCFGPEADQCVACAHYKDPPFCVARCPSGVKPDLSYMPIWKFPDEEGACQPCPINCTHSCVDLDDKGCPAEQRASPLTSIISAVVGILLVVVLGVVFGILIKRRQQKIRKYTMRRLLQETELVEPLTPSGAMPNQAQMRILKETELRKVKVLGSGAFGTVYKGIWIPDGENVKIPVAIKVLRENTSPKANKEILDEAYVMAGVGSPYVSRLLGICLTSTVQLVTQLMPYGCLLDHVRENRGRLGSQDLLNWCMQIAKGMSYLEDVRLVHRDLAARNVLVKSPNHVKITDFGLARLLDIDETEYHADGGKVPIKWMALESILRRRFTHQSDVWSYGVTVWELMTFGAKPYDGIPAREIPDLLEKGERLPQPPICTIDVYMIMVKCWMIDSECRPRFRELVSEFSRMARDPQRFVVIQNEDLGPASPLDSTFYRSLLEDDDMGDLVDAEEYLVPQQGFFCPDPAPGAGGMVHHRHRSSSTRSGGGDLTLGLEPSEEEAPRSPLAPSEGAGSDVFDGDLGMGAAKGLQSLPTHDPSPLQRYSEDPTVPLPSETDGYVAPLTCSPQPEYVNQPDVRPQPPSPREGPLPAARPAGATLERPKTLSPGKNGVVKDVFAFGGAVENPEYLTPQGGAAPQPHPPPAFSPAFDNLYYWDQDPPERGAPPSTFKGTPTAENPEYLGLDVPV
The target is the same in experiment [7]. Particulars: at 1 µM.
Experiment [8] deals with Receptor tyrosine-protein kinase erbB-4 (Homo sapiens) (UniProt Q15303). The note with it: at 0.1 µM.
The target is the same in experiment [9]. The note with it: at 1 µM.
Experiment [10] has as its target Tyrosine-protein kinase Fer (Homo sapiens) (UniProt P16591). The note with it: at 0.1 µM.
Experiment [11] shares this target. The note with it: at 1 µM.
In experiment [12] the target is Tyrosine-protein kinase Fes/Fps (Homo sapiens) (UniProt P07332). Particulars: at 0.1 µM.
Tyrosine-protein kinase Fes/Fps (Homo sapiens), sequence (P07332 whole entry): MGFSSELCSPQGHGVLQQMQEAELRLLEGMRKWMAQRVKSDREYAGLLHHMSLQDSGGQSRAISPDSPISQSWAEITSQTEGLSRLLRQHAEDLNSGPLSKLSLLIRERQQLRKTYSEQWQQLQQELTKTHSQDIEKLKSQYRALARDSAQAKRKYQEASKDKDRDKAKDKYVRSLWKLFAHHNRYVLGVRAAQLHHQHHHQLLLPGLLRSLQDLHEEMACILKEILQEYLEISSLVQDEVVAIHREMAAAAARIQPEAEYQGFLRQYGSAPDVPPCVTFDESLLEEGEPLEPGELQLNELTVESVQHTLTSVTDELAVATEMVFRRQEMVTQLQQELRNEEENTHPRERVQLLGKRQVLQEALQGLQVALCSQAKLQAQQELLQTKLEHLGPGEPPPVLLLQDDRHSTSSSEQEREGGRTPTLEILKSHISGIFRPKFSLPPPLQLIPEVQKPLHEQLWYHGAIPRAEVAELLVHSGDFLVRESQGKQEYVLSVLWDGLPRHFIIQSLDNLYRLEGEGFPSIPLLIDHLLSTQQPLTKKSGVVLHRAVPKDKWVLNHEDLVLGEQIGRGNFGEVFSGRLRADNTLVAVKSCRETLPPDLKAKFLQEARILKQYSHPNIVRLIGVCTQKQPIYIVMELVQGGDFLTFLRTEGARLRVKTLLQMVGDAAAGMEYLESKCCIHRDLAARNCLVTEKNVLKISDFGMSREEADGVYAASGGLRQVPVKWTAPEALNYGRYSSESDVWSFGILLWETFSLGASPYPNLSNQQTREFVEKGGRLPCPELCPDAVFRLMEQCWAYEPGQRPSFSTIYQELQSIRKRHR
Experiment [13] shares this target. Particulars: at 1 µM.
Experiment [14] addresses Fibroblast growth factor receptor 1 (Homo sapiens) (UniProt P11362). The note with it: at 0.1 µM.
For experiment [15] the target is unchanged. Particulars: at 1 µM.
Experiment [16] concerns the target Fibroblast growth factor receptor 2 (Homo sapiens) (UniProt P21802). The note with it: at 0.1 µM.
Experiment [17] has the same target. Particulars: at 1 µM.
For experiment [18], the target named is Fibroblast growth factor receptor 3 (Homo sapiens) (UniProt P22607). The note with it: at 0.1 µM.
The target is the same in experiment [19]. The note with it: at 1 µM.
Experiment [20] concerns the target Fibroblast growth factor receptor 4 (Homo sapiens) (UniProt P22455). The note with it: at 0.1 µM.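 Further: values are mean percent inhibition of FGFR4.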

Data on three compounds can be found in ChEMBL document CHEMBL1961873, “Compounds: GSK PKIS; Assays: Nanosyn kinase panel” (2012).

Fibroblast growth factor receptor 2 (Homo sapiens), sequence (P21802 22-821 limits assumed): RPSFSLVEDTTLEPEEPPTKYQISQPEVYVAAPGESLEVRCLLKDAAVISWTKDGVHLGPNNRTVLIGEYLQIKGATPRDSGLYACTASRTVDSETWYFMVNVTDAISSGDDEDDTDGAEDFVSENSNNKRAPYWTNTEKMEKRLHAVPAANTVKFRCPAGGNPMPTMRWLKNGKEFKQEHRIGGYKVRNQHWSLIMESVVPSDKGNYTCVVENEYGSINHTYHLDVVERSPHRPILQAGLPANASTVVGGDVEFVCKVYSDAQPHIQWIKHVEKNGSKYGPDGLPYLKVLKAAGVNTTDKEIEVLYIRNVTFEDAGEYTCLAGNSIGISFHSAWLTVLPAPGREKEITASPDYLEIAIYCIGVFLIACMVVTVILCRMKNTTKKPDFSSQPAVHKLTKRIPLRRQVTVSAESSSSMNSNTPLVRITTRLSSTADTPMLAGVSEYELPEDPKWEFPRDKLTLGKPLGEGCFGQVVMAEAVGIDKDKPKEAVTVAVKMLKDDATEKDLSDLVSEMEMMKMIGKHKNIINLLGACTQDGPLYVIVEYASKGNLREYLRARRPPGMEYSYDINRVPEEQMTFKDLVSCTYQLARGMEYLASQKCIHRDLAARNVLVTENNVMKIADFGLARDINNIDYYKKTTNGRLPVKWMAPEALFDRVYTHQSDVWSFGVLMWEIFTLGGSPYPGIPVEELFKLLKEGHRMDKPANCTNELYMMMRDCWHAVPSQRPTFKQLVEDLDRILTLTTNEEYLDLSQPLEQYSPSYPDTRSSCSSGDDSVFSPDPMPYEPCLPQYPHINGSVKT
Fibroblast growth factor receptor 4 (Homo sapiens), sequence (P22455 22-802 limits assumed): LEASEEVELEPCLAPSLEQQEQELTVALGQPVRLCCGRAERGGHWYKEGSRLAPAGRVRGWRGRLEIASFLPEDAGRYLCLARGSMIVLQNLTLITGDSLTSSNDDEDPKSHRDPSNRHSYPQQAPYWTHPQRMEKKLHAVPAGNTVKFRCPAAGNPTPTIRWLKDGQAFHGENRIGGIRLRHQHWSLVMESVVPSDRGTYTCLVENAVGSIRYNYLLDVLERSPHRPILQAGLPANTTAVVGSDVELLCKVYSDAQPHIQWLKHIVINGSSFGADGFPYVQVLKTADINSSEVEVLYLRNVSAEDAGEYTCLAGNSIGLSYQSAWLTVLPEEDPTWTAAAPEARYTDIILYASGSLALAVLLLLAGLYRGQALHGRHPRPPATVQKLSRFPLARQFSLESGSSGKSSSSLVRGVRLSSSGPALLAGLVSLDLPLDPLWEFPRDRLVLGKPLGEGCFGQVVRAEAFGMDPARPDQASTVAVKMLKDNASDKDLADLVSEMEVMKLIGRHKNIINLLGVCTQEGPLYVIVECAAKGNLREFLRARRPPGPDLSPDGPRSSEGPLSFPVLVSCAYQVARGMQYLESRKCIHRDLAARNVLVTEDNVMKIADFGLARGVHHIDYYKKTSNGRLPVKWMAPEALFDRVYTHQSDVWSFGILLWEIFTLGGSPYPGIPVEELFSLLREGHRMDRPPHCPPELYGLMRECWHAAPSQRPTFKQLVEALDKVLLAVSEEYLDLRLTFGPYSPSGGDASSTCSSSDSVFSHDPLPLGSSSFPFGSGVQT
Tyrosine-protein kinase Fer (Homo sapiens), sequence (P16591 whole entry, looked up): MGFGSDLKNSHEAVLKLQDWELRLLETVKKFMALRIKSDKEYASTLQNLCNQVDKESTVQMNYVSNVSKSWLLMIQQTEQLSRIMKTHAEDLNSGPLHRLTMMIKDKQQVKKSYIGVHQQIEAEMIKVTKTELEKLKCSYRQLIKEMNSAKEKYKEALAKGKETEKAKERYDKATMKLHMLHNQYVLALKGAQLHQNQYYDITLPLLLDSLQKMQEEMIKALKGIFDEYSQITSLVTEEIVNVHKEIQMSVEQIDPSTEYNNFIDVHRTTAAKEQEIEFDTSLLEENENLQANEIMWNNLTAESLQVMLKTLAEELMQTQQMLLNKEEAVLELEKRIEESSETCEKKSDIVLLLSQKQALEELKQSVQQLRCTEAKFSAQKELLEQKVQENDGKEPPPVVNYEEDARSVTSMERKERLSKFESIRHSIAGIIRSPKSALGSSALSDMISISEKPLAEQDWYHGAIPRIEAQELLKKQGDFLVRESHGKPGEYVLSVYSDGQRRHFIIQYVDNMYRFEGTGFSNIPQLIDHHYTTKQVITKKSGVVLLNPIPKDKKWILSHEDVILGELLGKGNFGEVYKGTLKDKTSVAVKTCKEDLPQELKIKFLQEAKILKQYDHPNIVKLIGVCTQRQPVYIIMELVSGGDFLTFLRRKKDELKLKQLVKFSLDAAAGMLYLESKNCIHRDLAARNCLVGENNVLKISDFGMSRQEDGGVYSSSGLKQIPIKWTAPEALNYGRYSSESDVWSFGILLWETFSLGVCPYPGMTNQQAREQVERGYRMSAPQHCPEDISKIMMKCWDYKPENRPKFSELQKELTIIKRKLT

Take `NS(=O)(=O)c1ccc(N/N=C2\C(=O)Nc3ccc4ncccc4c32)cc1`: the inhibition in experiment [1] is 29.1%; in [2], 2.75%; in experiment [3], -3.76%; in experiment [4] it was 2.29%; in experiment [5], 13.2%; in experiment [6], 1.33%. The inhibition is -2.88% in experiment [7]; 11.4% in experiment [8]; 10.4% in experiment [9]; 3.38% in [10]; 22.8% in experiment [11]; 2.15% in experiment [12]. For the same compound, the inhibition in experiment [13] was found to be 6.75%; in experiment [14], 10.8%; in experiment [15], 41%; in experiment [16], 27.5%; in experiment [17], 69.8%; in [18], 26.1%. The inhibition in experiment [19] is 70.7%; in experiment [20], -0.17%.
Turning to `c1cc(-c2cnn3nc(N4CCOCC4)ccc23)nc(NC2CC2)n1`, the inhibition in [1] is 9.21%; in experiment [2] it was 2.88%; in experiment [3], 3.96%; in experiment [4] it was 0.45%; in [5], 1.96%; in [6] it was 1.45%. The inhibition in experiment [7] worked out at 1.94%; in experiment [8] it was 13.6%; in [9], 15.3%; in [10], 0.53%; in experiment [11] it was 1.58%; in [12] it was 3.42%. The inhibition in experiment [13] is 4.53%; in experiment [14], 8.29%; in experiment [15], 9.37%; in experiment [16], 4.74%; in experiment [17], 11.4%; in experiment [18] it was 6.59%. Besides, the inhibition in experiment [19] was determined as 10.9%; in experiment [20] it was 1.73%.
For the compound `CNC(=O)c1cncc(/C=C/c2ccccc2Cl)c1`, the inhibition in experiment [1] is 8.47%; in experiment [2] it was -1.27%; in experiment [3], 1.05%; in [4], -0.2%; in experiment [5] it was 4.63%; in [6], 0.54%. In addition, the inhibition in [7] was 5.61%; in [8], 3.2%; in experiment [9] it was 8.96%; in [10], 2.91%; in [11], 3.78%; in experiment [12], 0.21%. The inhibition in experiment [13] is 0.02%; in experiment [14], -1%; in experiment [15], -1.84%; in experiment [16], -1.98%; in experiment [17], 4.23%; in [18] it was 0.84%. The figures for the inhibition in experiment [19] and in experiment [20] were 1.98% and 1.47%, respectively.

In general, inhibition refers to the change of the read-out against control, counted positive when it falls.
